Screening data (PubChem)
Giardia FBPA inh: Giardia lamblia aldolase inhibition; A8B2U2; purified Giardia FBPA; Potency, µM (titrated, usually from 59.6 µM), hits mostly inhibitors; 290,000 tested, 0.71% active; note: nearly all actives have a fitted effect of over 55% in size
Target sequence (A8B2U2 whole entry, looked up): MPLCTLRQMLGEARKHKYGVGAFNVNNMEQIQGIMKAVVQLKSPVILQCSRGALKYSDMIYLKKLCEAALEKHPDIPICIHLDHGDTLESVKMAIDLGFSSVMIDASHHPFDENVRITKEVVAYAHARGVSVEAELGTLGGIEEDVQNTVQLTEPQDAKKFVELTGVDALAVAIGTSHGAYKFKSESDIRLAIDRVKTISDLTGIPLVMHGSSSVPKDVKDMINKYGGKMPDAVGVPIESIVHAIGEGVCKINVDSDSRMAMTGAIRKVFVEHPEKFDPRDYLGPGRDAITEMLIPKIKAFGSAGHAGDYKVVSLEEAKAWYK
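40 nM FBPA preincubated 10 min at RT with compound (up to 57.5 uM final), then substrate plus GAPDH/TPI/NAD/arsenate coupling and diaphorase/resazurin added. Fluorescence read after 20 min at RT, 525/598 nm.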
LmPK inhibitor: LmPK (Leishmania mexicana) enzyme inhibition | Q27686 | purified LmPK, Kinase-Glo ATP luminescence, 1 h | Potency, µM (top dose mostly 57.5 µM), hits mostly inhibitors | 290,000 tested, 0.37% active | AID 1721
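Purified LmPK (0.1 nM) with 0.5 mM PEP and 0.1 mM ADP in imidazole buffer pH 7.2 with MgCl2/KCl, 1 h at room temperature. ATP formed was read by luciferase luminescence and normalized to no-enzyme and uninhibited controls.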
TbPYK inhibitor: blocks Trypanosoma brucei pyruvate kinase | Q57TT1 | TbPYK enzyme, Kinase-Glo Plus ATP luminescence, 45 min | Potency, µM (titrated, usually from 76.8 µM), hits mostly inhibitors | 410,000 tested, 0.12% active | AID 624173; note: nearly all actives have a fitted effect of over 50% in size
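T. brucei PYK with substrate was exposed to pin-transferred compounds across a concentration series, then started with 130 uM ADP (final). After 45 min at room temperature, Kinase-Glo Plus luminescence was read, normalized and curve-fitted.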
Sm TGR inh: blocks Schistosoma mansoni thioredoxin glutathione reductase | Q962Y6 | purified TGR, DTNB reduction, TNB absorbance 405 nm | Potency, µM (doses to about 114 µM), hits mostly inhibitors | 360,000 tested, 3% active | AID 485364; note: nearly all actives have a fitted effect of over 60% in size
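TGR 20 nM + NADPH 100 uM (dispensed conc.), cpd preinc 15 min RT; start with NADPH (500 uM addition) then DTNB (15 mM addition). Kinetic TNB absorbance, 405 nm filter. Four-parameter Hill fit across titration.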
Cycloheximide cs: affects cycloheximide protein synthesis inhibition readout, counter-screen; cell reporter, cycloheximide protein synthesis inhibition counterscreen; max response, %; 300,000 tested, 12% active; in the data active = max response mostly above about 13%, no sharp cut-off; inactive = mostly below about 14%; note: read at 38.3 µM for the half of the compounds with a filed dose
Shiga toxin inh: Shiga toxin inhibition; Vero cells, Shiga toxin protein synthesis inhibition reporter; inhibition, % at 38.7 µM; 290,000 tested, 9.2% active; AID 2315; in the data active = inhibition mostly above about 28%, no sharp cut-off; inactive = mostly below about 43%
A number is an active result; . = inactive; ? = inconclusive; / = not tested or not shown; + = active, no number; [ ] = dose if it differs, or a comment. This is one part of a sample in which hits are shown more often than they occur. Unless noted, calls come from the whole dose curve; as a rule, active = well fitted curve in the direction sought with a large enough effect; inconclusive = small, poorly fitted or top-dose-only effect, or another doubt; inactive = no such curve, though single readings can be large; an effect the other way counts as inactive or inconclusive.

SMILES	Giardia FBPA inh	LmPK inhibitor	TbPYK inhibitor	Sm TGR inh	Cycloheximide cs	Shiga toxin inh
O=C(NCCSc1ccccc1)c1cncc(Br)c1	.	.	.	.	33	.
COc1ccc(C2/C(=C(/O)c3ccc(C)cc3)C(=O)C(=O)N2CCCN2CCOCC2)cc1 (stereo not drawn)	.	.	.	44.7µM	.	/
COc1ccc(CNC(=O)CN2C(=O)CSc3ccc(S(=O)(=O)N4CCCC4)cc32)cc1	/	/	.	.	/	/
COc1ccc(CNCC(O)COc2ccc(C)cc2[N+](=O)[O-])cc1 (stereo not drawn)	.	.	.	.	35	69
CC1=CC(=O)C=C(C)C1=NOS(=O)(=O)c1ccccc1	4µM	.	.	4µM	.	.
O=C(Oc1cccc(-c2cnc3ccccc3n2)c1)c1ccco1	.	.	.	.	45.4	.
Cc1oc(-c2nc3ccccc3n2C)cc1C(=O)c1ccccc1	.	13µM	32µM	25µM	27	+
S=c1[nH]c2ccc(Cl)cc2[nH]1	.	.	?	.	.	.
c1ccc(-c2cc3c(N4CCCC4)ncnc3s2)cc1	.	.	.	.	.	.
COc1cc(C(=O)OCC(=O)Nc2ccc(N3CCOCC3)cc2)ccc1OCC(C)C	/	/	.	50.1µM	/	/
COc1ccc(-c2cc(C(F)(F)F)n3nc(C(=O)O)c(Cl)c3n2)cc1OC	/	/	.	.	/	/
Cn1c(=O)n(C)c2cc(CNCc3ccccc3Cl)ccc21	/	/	.	.	/	/
Cc1cccc(NC(=O)NCc2ccc3[nH]c(C)cc3c2)c1	.	.[11.5 µM]	.	.	21	.
CCOc1ccccc1Oc1coc2cc(OC(=O)N(C)C)ccc2c1=O	.	.	.	.	36.1	55.2
CCCc1c(C(=O)N/N=C/C(C)=C/c2ccccc2)nnn1-c1nonc1N	.	.	.	.	.	.
O=C(NCc1ccccc1)C(=O)NCC(c1ccco1)S(=O)(=O)c1ccccc1 (stereo not drawn)	/	/	.	?	/	/
O=C(CN1CCN(c2ccc([N+](=O)[O-])cc2)CC1)c1ccccc1	.	.	.	11µM	.	.
COc1ccc(Cn2c(O)c(C=Nc3ccc(OC)cc3)c3ccccc3c2=O)cc1	.	.	.	.	.	.
COc1ccc(Cn2c(CO)cnc2SCc2ccc(C)cc2)cc1	/	/	.	.	/	/
COc1ccc(CCNC(=O)Cn2cc(S(=O)(=O)Cc3ccccc3F)c3ccccc32)cc1OC	/	/	.[15.4 µM]	.	/	/
COc1ccc(C2=NN(C(=O)CSc3nnc(-c4ccccc4F)o3)C(c3ccco3)C2)cc1 (stereo not drawn)	.	.	.	.	.	.
Cc1nn(CC(=O)NC2CCCCC2)c(=O)c2cc3cc(F)ccc3n12	/	/	.	.	/	/
CC(C)COc1ccc(C(=O)OCCN2CCOCC2)cc1	.	.	.	.	25.0	36.3
O=C(Nc1cccc2cccnc12)c1ccc(Br)cc1	/	/	/	/	31	.
CC(C)(C)NC(=O)Cn1nnc(-c2cccs2)n1	.	.	.	.	31	30
SMILES	Giardia FBPA inh	LmPK inhibitor	TbPYK inhibitor	Sm TGR inh	Cycloheximide cs	Shiga toxin inh
O=C(CC1SC(=O)NC1=O)Oc1ccc(/C=N/NC(=O)c2ccccc2O)cc1 (stereo not drawn)	.	.	.	.	23	36
CCc1ccc(-n2nc(CO)c(C(=O)NC(C)c3ccc(Cl)cc3)n2)cc1 (stereo not drawn)	/	/	.	.	/	/
COc1ccccc1CNC(=O)Cn1c(-c2ccc(F)cc2)cc(C(C)=O)c1C	/	/	.[15.4 µM]	.	/	/
COc1ccc(N2CCN(C(=O)c3cnn(-c4ccc(OC)cc4)c3C3CCN(C(=O)OC(C)(C)C)CC3)CC2)cc1	/	/	.[15.4 µM]	.	/	/
CCOC(=O)c1csc(NC(=O)c2ccc3c(c2)OCCO3)n1	/	.	.	.	51	127
CC(C)=NO[C@@H](C)CN1CCCCc2nc(C)c(C)cc21	.[12.9 µM]	/	/	/	/	/
Cc1cc(C)c2c(CC(=O)Nc3ccc(S(=O)(=O)N4CCCC(C)C4)cc3)coc2c1 (stereo not drawn)	/	/	.	.	/	/
COc1ccc(C(=O)NNC(=S)NC(=O)C(C)(C)C)cc1	?	.	.	.	.	.
C=C1C(=O)O[C@@H]2C[C@@H](C)[C@@H]3C4OC4C(=O)[C@@]3(C)[C@@H](O)[C@H]12 (stereo partly drawn)	.	.	.	40µM	.	.
CC1CCCN(c2nc3ccsc3c(=O)s2)C1 (stereo not drawn)	.	.	.	.	43.6	118.7
